# The whole screen tested about 220,000 compounds, of which about 530 (0.24%) were called active. Shown is part of a subset that was picked to be rich in actives. Results with a measured potency or affinity are listed apart. Unmarked numbers belong to inactive results. No stated cut-off is given here; in the data, active means inhibition above about 13%; inconclusive means no clear call, values can overlap the other calls; inactive means below that.
# Target: Bifunctional protein GlmU (Mycobacterium tuberculosis (strain ATCC 25618 / H37Rv)) (UniProt P9WMN3)
# Sequence (P9WMN3 whole entry, looked up): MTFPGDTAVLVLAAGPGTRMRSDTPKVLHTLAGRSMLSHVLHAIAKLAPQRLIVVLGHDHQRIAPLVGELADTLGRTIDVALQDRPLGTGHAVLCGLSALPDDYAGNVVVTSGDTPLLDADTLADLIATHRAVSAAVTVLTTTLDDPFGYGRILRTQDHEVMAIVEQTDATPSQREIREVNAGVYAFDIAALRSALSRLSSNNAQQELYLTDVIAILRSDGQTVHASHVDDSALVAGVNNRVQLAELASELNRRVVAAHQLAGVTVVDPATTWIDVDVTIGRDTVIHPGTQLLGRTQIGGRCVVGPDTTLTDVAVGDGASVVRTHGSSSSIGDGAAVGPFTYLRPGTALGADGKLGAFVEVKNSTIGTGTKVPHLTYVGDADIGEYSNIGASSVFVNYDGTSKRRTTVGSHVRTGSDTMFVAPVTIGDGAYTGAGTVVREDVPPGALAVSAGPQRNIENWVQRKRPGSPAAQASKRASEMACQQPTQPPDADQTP
# Experiment: inhibition of mycobacterial GlmU enzyme – biochemical, glucosamine-1-phosphate acetyltransferase (AID 1376);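 further: 0% = complete reaction with vehicle and 100% = reaction without substrate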
# Details: M. tuberculosis GlmU acetyltransferase enzyme assay; stronger effect = higher value;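 tested at 30 µM in the primary screen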
row,Compound,inhibition
1,O=C(CSc1nnc(-c2ccco2)c(-c2ccco2)n1)Nc1ccccc1,13.4% (active)
2,CCN(CC)CCOC(c1ccccc1)c1ccc(C)cc1 (centres undefined),13.5% (active)
3,O=C(/C=C/c1ccccc1)c1c(O)n(CCc2ccccc2)c(=O)[nH]c1=O,1.89%
4,O=c1/c(=C\c2ccc(O)cc2)sc2n1C(c1ccccc1)C(c1ccccc1)=NN=2 (centres undefined),15.3% (active)
5,Cc1cccc2cc(C#N)c(NCc3ccccc3)nc12,1.49%
6,CCSc1nc2c(c(=O)[nH]c(=O)n2C)n1CC(O)COc1ccccc1 (centres undefined),-3.27%
7,COC(=O)CC1C(=O)NCCN1C(=O)CSc1nnnn1-c1ccc(OC)cc1 (centres undefined),-2.52%
8,CC(C)CCNC(=O)CCCOc1cc(=O)n(C)c2ccccc12,4.37%
9,CCCCC(=O)Nc1nc(C)c(C(C)=O)s1,-1.28%
10,C=CCOc1ccc(/C(O)=C2/C(=O)C(=O)N(CCCn3ccnc3)C2c2ccco2)cc1 (centres undefined),5.54%
11,Cn1c(SCC(N)=O)nnc1C1CCN(C(=O)NCc2ccccc2)CC1,2.81%
12,CCOC(=O)CC1C(=O)NCCN1C(=O)Nc1ccccc1 (centres undefined),-2.01%
13,CCc1ccc2oc(C(=O)Nc3ccc(S(N)(=O)=O)cc3)c(C)c2c1,1.87%
14,Fc1ccc(N2CCN(c3ncnc4nc[nH]c34)CC2)cc1,4.66%
15,N#C/C(=C\c1ccco1)c1nc2ccccc2s1,7.35%
16,CCC1=NN2C(=N)/C(=C\c3ccc(SCc4ccco4)o3)C(=O)N=C2S1,4.74%
17,CS(=O)(=O)N1CCC(C(=O)Nc2ccc(C(F)(F)F)cc2)CC1,-0.68%
18,CCCCOc1ccc(C(=O)N2CC(C)OC(C)C2)cc1 (centres undefined),6.38%
19,Cn1c(SCc2ccccn2)nnc1-c1cnccn1,13.4% (active)
20,CC(=O)c1ccc2c(c1)C1C(Cl)C(Sc3ccccc3[N+](=O)[O-])CC1C(c1ccccc1)N2 (centres undefined),8.36%
21,CC(=O)c1ccc(N2CCN(C(=O)Nc3cccc(F)c3)CC2)cc1,-1.45%
22,O=C(O)c1cc(-c2ccc(/C=C3/SC(=S)N(Cc4ccccc4)C3=O)o2)ccc1Cl,17%

row,Compound,inhibition
1,CC(/C=C1\SC(=S)N(NS(=O)(=O)c2ccccc2)C1=O)=C\c1ccccc1,5.96%
2,COCCCNC(=O)C1CCN(C(=O)c2cc3sccc3n2Cc2ccc(F)cc2)CC1,1.5%
3,CCOC(=O)C1CCN(c2c(NCc3ccc(N(C)C)cc3)c(=O)c2=O)CC1,14.4% (active)
4,FC(F)Oc1ccc(NC(=S)NCCc2ccccn2)cc1,-3.82%
5,C/C(=N\NC(=O)NC1CCCCC1)C1CCCCC1,5.48%
6,COc1cc(Nc2ncnc(N)n2)cc(OC)c1OC,3.26%
7,Clc1ccc(Cn2nc(-c3ccccc3)nc2-c2ccccc2)cc1,7.14%
8,Cc1cc(C)c(S(=O)(=O)Nn2cnnc2)c(C)c1,-3.71%
9,COc1ccc(/C=N\NC(=O)c2cccc([N+](=O)[O-])c2)cc1Cn1cc([N+](=O)[O-])cn1,-3.48%
10,Cn1c(=O)c(C(=O)Nc2ncccc2O)c(O)c2ccccc21,2.25%
11,CCOc1ccc(N2C(=O)CC(n3nc(C)cc3C)C2=O)cc1 (centres undefined),1.73%
12,O=C(CSC1CN(C(c2ccccc2)c2ccccc2)C1)N/N=C/c1ccccc1,1.05%
13,O=Cc1ccc(-c2cccc(C(=O)O)c2)o1,3.12%
14,Cc1ccc(C(=O)O)cc1-c1ccc(/C=C2\SC(=O)N(CC(=O)Nc3ccccc3)C2=O)o1,6.53%
15,COc1cc(/C=C2\CC/C(=C\c3cc(OC)c(O)c(OC)c3)C2=O)cc(OC)c1O,14.3% (active)
16,Cc1noc(NS(=O)(=O)c2ccc(N/C=C\C(=O)c3ccccc3)cc2)c1C,1.37%
17,CC1CC(C)(C)NC(=S)N1CCCC(=O)Nc1ccc2c(c1)OCCO2 (centres undefined),-3.18%
18,O=C(O)/C=C/C(=O)Nc1ccc2nccnc2c1,0.78%
19,COc1ccc(NCC(=O)Nc2ccc(C#N)cc2)cc1Cl,1.17%
20,Cc1ccnc(NC(=O)c2ccc3c(c2)S(=O)(=O)c2ccccc2C3=O)c1,1.48%
21,Cc1cc(C(F)F)n2ncc(C(=O)NCc3ccc(F)cc3)c2n1,3.5%
22,Cc1ccc(S(=O)(=O)c2cc(O)ccc2O)cc1C,5.34%

row,Compound,inhibition
1,Cc1ccc(N2CC(C(=O)NCCC(C)C)CC2=O)cc1 (centres undefined),1.29%
2,C/C(=N\NC(=O)c1cccc(Cl)c1)c1cccc(NC(=O)c2ccco2)c1,4.79%
3,O=C(OCC(=O)N1CCN(C(=O)c2ccco2)CC1)c1ccccc1C(=O)c1ccccc1,0.58%
4,CC1(C)CC(=O)c2c(oc3cc(O)c(O)cc23)C1,-1.56%
5,CCN(CC)c1ccc(C=C2C(=O)OC3(CCCCC3)OC2=O)cc1,-3.43%
6,Cn1c(SCC(=O)O)nnc1-c1ccc2ncccc2c1,-1.41%
7,COc1ccc2cc3cc(C(=O)NCCCN4CCc5ccccc5C4)sc3nc2c1,-12.5%
8,CN1CCN(c2nc3ccccc3c(=O)n2-c2ccccc2)CC1,2.07%
9,COC(=O)C1=C2c3[nH]c4ccccc4c3CCN2C(=O)CC1,-2.64%
10,CCCNc1nc(C)nc2c1cnn2CCc1ccccc1,1.42%
11,Cc1ccc(-c2nnn(CC(=O)N(Cc3ccco3)C(C(=O)NC(C)(C)C)c3cccs3)n2)o1 (centres undefined),1.32%
12,O=C(Cc1ccccc1[N+](=O)[O-])Nc1ccc2c(c1)OCO2,0.87%
13,COc1ccc(OC)c(NC(=O)c2ccccc2NC(=O)c2ccco2)c1,4.28%
14,O=C1NC(=O)N(c2ccc3c(c2)OCO3)C(=O)/C1=C\c1ccc(-c2ccccc2C(=O)O)o1,9.19%
15,CN1CCc2nc(SCc3cccc(Br)c3)c(C#N)cc2C1,13% (active)
16,Cc1cnc(C)c(N2CCC(C(=O)NC(C)c3cccs3)CC2)n1 (centres undefined),13.1% (active)
17,OCCN1CCN(CC(O)C(F)(F)F)CC1 (centres undefined),0.82%
18,CCCCNC(=O)c1ccc(S(=O)(=O)c2ccc(Cl)cc2)c(NC(C)=O)c1,14% (active)
19,CCC(C)(NC(=O)c1ccccn1)C(=O)NC1CCCC1 (centres undefined),-1.49%
20,COCCNC(=O)C1c2ccccc2C(=O)N(CCOC)C1c1ccc(F)cc1 (centres undefined),1.96%
